For 9 molecules, growth results are on record in PubChem BioAssay (NCI).

Common to all, as to assay: NCI-60 one-dose screen, 48 h (100 = growth as untreated, 0 = no growth, -100 = all killed)
One test relates to HCT-15 colon. Particulars: 10 µM unless noted.
Another test concerns HT29 colon. Particulars: 10 µM unless noted.
A further test has as its system SNB-75 CNS. Particulars: 10 µM unless noted.
The next test has as its system SNB-19 CNS. The conditions noted are these: 10 µM unless noted.
Another test concerns U251 CNS. The conditions noted are these: 10 µM unless noted.
For a further test, the system named is PC-3 prostate. Particulars: 10 µM unless noted.
A further test relates to SK-MEL-5 melanoma. Particulars: 10 µM unless noted.
A further test concerns UACC-62 melanoma. Particulars: 10 µM unless noted.
The next test relates to LOX IMVI melanoma. The conditions noted are these: 10 µM.
For another test, the system named is SK-MEL-28 melanoma. The conditions noted are these: 10 µM unless noted.
A further test relates to SK-MEL-2 melanoma. Particulars: 10 µM unless noted.
The test system of a further test is EKVX NSCLC. Particulars: 10 µM unless noted.
The subject of another test is SN12C renal. The conditions noted are these: 10 µM unless noted.
A further test has as its system UO-31 renal. The conditions noted are these: 10 µM unless noted.
The subject of a further test is TK-10 renal. The conditions noted are these: 10 µM unless noted.
Another test concerns ACHN renal. The conditions noted are these: 10 µM unless noted.
In the next test the test system is CAKI-1 renal. The conditions noted are these: 10 µM unless noted.
The next test deals with A498 renal. The conditions noted are these: 10 µM unless noted.
For a further test, the system named is CCRF-CEM leukemia. Particulars: 10 µM unless noted.
The next test has as its system MOLT-4 leukemia. Particulars: 10 µM unless noted.

The panel holds about 83,000 compounds, 20% with a hit somewhere; the sample as a whole holds those more often.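 The test compound was applied at a single concentration to cells in 96-well plates for 48 hours, and percent growth was recorded.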 A number with no mark means an inactive call. Active and inactive are the calls of the source. The calls were made as follows: active = growth percent below 10; inactive = the rest.

On to `Cc1cc2nc(C)c(C)nc2cc1C`, for which the growth in the test on HCT-15 colon was 107%; in the test on HT29 colon, 108%; with SNB-75 CNS, 99.4%; with SNB-19 CNS, 111%; in the test on U251 CNS it was 98.3%; with PC-3 prostate, 81.4%. For the same molecule, the growth in the test on SK-MEL-5 melanoma is 95.3%; in the test with UACC-62 melanoma it was 99.5%; with LOX IMVI melanoma, 97.2%; in the test with SK-MEL-28 melanoma it was 110%; with SK-MEL-2 melanoma, 113%; with EKVX NSCLC, 98.4%. Besides, the growth in the test with SN12C renal is 115%; in the test with UO-31 renal it was 78.2%; in the test with TK-10 renal, 118%; in the test with ACHN renal, 90.7%; in the test on CAKI-1 renal, 81.8%; in the test on A498 renal, 114%. Further, the growth in the test on CCRF-CEM leukemia is 102%; in the test on MOLT-4 leukemia, 106%.
Turning to `O=C(c1cccc(C(=O)c2ccc3c4c(cccc24)C(=O)N(c2ccccc2)C3=O)c1)c1ccc2c3c(cccc13)C(=O)N(c1ccccc1)C2=O`, the growth is 101% in the test on HCT-15 colon; 106% in the test with HT29 colon; 93.4% with SNB-75 CNS; 111% in the test with SNB-19 CNS; 89.3% with U251 CNS; 82.3% in the test on PC-3 prostate. The growth in the test on SK-MEL-5 melanoma is 84.4%; in the test on UACC-62 melanoma, 84.7%; in the test with LOX IMVI melanoma, 91.2%; in the test on SK-MEL-28 melanoma, 109%; in the test on SK-MEL-2 melanoma, 111%; in the test on EKVX NSCLC it was 104%. For the same molecule, the growth in the test on SN12C renal was 92.4%; in the test with UO-31 renal, 89.8%; with TK-10 renal it was 115%; in the test with ACHN renal, 102%; in the test on CAKI-1 renal, 100%; in the test with A498 renal, 86.7%. Further, the growth in the test with CCRF-CEM leukemia is 89.9%; in the test on MOLT-4 leukemia, 90.9%.
On to `COc1ccc(Br)c2c1C(=O)CC2`, for which the growth in the test on HCT-15 colon was 110%; in the test on HT29 colon, 106%; in the test on SNB-75 CNS, 99.6%; in the test on SNB-19 CNS it was 108%; with U251 CNS it was 107%; in the test on PC-3 prostate it was 96.6%. Also, the growth in the test on SK-MEL-5 melanoma is 109%; in the test with UACC-62 melanoma it was 90.4%; in the test with LOX IMVI melanoma it was 104%; with SK-MEL-28 melanoma it was 135%; with SK-MEL-2 melanoma, 96%; in the test with EKVX NSCLC it was 106%. Besides, the growth with SN12C renal was 91.8%; in the test with UO-31 renal it was 85.4%; in the test on TK-10 renal it was 147%; in the test on ACHN renal, 114%; in the test with CAKI-1 renal it was 110%; in the test with A498 renal, 169%. The growth in the test on CCRF-CEM leukemia was 93.1%; in the test with MOLT-4 leukemia it was 142%.
Turning to `CC(C)Sc1ncnc2nc[nH]c12`, the growth in the test on HCT-15 colon is 103%; in the test with HT29 colon it was 113%; in the test on SNB-75 CNS, 115%; with SNB-19 CNS it was 99.5%; in the test with U251 CNS, 107%; in the test on PC-3 prostate, 91.6%. Also, the growth in the test on SK-MEL-5 melanoma is 104%; in the test with UACC-62 melanoma it was 93.3%; in the test on LOX IMVI melanoma it was 100%; with SK-MEL-28 melanoma, 82.8%; with SK-MEL-2 melanoma, 108%; with EKVX NSCLC it was 94.7%. The growth in the test on SN12C renal is 96.7%; in the test on UO-31 renal it was 95.9%; in the test with TK-10 renal it was 116%; in the test on ACHN renal, 99.6%; in the test with CAKI-1 renal it was 101%; with A498 renal, 59.3%. Moreover, the growth with CCRF-CEM leukemia was 111%; with MOLT-4 leukemia, 146%.
Turning to `COc1nc2ccccc2s1`, the growth in the test with HCT-15 colon is 98%; in the test on HT29 colon, 102%; in the test on SNB-75 CNS it was 81%; with SNB-19 CNS, 110%; in the test on U251 CNS, 108%; in the test on PC-3 prostate, 89.1%. The growth was 97.5% in the test on SK-MEL-5 melanoma; 103% in the test on UACC-62 melanoma; 82.1% in the test with LOX IMVI melanoma; 100% with SK-MEL-28 melanoma; 100% with SK-MEL-2 melanoma; 108% in the test on EKVX NSCLC. For the same molecule, the growth in the test with SN12C renal is 99.3%; with UO-31 renal, 73.3%; with TK-10 renal, 111%; in the test on ACHN renal, 94.6%; with CAKI-1 renal, 90.5%; in the test with A498 renal it was 101%. Also, the growth in the test on CCRF-CEM leukemia was 102%; in the test with MOLT-4 leukemia, 103%.
In the case of `Oc1cccnc1CN1CCCC1`, the growth in the test with HCT-15 colon was 95.3%; in the test with HT29 colon, 108%; in the test on SNB-75 CNS, 96.1%; with SNB-19 CNS it was 104%; in the test on U251 CNS it was 94.8%; in the test with PC-3 prostate, 89.7%. The growth is 99.8% with SK-MEL-5 melanoma; 102% with UACC-62 melanoma; 96.6% with LOX IMVI melanoma; 107% in the test on SK-MEL-28 melanoma; 108% with SK-MEL-2 melanoma; 106% with EKVX NSCLC. For the same molecule, the growth in the test with SN12C renal is 97.6%; in the test with UO-31 renal, 92.1%; with TK-10 renal, 111%; with ACHN renal, 105%; in the test on CAKI-1 renal, 97%; with A498 renal, 108%. Also, the growth in the test with CCRF-CEM leukemia is 101%; in the test on MOLT-4 leukemia, 94.2%.
Turning to `C=CCNC(=S)N/C=C(/C(=O)c1ccccc1)c1ccccc1`, the growth in the test on HCT-15 colon is 108%; in the test with HT29 colon it was 120%; in the test with SNB-75 CNS it was 88.5%; with SNB-19 CNS, 106%; in the test on U251 CNS, 96.7%; in the test on PC-3 prostate, 99.9%. The growth in the test on SK-MEL-5 melanoma was 102%; in the test on UACC-62 melanoma, 98.8%; in the test on LOX IMVI melanoma, 98.1%; in the test on SK-MEL-28 melanoma, 104%; with SK-MEL-2 melanoma, 120%; in the test on EKVX NSCLC it was 106%. The growth in the test with SN12C renal was 93.6%; in the test on UO-31 renal, 95.3%; in the test on TK-10 renal, 107%; in the test with ACHN renal it was 97.7%; in the test with CAKI-1 renal, 101%; in the test with A498 renal, 98%. Also, the results for the growth in the test on CCRF-CEM leukemia and with MOLT-4 leukemia were 101% and 99.2%, respectively.
As for `S=c1nc2[nH]c3ccccc3c2n[nH]1`, the growth was 97.3% in the test with HCT-15 colon; 98.6% with HT29 colon; 103% in the test on SNB-75 CNS; 83.3% in the test with SNB-19 CNS; 105% with U251 CNS; 82.3% with PC-3 prostate. The growth with SK-MEL-5 melanoma is 90.1%; in the test with UACC-62 melanoma, 87.1%; with LOX IMVI melanoma, 89.6%; in the test with SK-MEL-28 melanoma, 91.7%; in the test on SK-MEL-2 melanoma, 5.51% (active); with EKVX NSCLC it was 66.4%. The growth with SN12C renal was 92.2%; with UO-31 renal it was 88.6%; in the test with TK-10 renal it was 122%; with ACHN renal, 97.2%; with CAKI-1 renal it was 88.9%; in the test on A498 renal, 95.7%. In addition, the growth in the test on CCRF-CEM leukemia was 91.3%; with MOLT-4 leukemia it was 104%.
For the molecule `CC(C)(CC(=O)O)CC(=O)O`, the growth with HCT-15 colon was 105%; with HT29 colon, 101%; in the test with SNB-75 CNS, 90.2%; in the test on SNB-19 CNS, 99.2%; in the test with U251 CNS it was 109%; in the test on PC-3 prostate it was 101%. Also, the growth with SK-MEL-5 melanoma was 97.7%; in the test with UACC-62 melanoma, 98.7%; in the test on LOX IMVI melanoma, 104%; with SK-MEL-28 melanoma it was 99.2%; in the test on SK-MEL-2 melanoma, 107%; in the test with EKVX NSCLC, 97.4%. Moreover, the growth in the test with SN12C renal was 97.2%; in the test with UO-31 renal, 94%; in the test with TK-10 renal, 96.5%; in the test with ACHN renal, 104%; in the test on CAKI-1 renal, 97.7%; in the test on A498 renal, 93.7%. Also, the growth was 105% in the test on CCRF-CEM leukemia and 100% with MOLT-4 leukemia.
